Test results reported in PubChem BioAssay AID743364 (National Center for Advancing Translational Sciences (NCATS), 2014).
Activity calls are given as the source filed them. Calls follow the shape of the dose curve; as a rule, active = well fitted curve in the direction sought with a large enough effect; inactive = no such curve, though single readings can be large or run the other way. Where a SMILES comes first, the peptide text is derived from it. [ ]: non-standard residue; d: D form. Orn = NCCC[C@H](N)C(=O)O

Assay: qHTS profiling of inhibitors of Plasmodium falciparum (3D7) proliferation (acoustic dispense)

| SMILES | outcome |
| --- | --- |
| CO[C@@H]1C(N(C)C(=O)c2ccccc2)C[C@H]2O[C@]1(C)n1c3ccccc3c3c4c(c5c6ccccc6n2c5c31)C(=O)NC4=O (stereo partly specified) | inactive |
| CCS(=O)(=O)Nc1ccc2[nH]c(O)c(C(=Nc3ccc(CN4CCCCC4)cc3)c3ccccc3)c2c1 | inactive |
| Cn1c(=O)c(-c2c(Cl)cccc2Cl)cc2cnc(Nc3cccc(C(=O)O)c3)nc21 | inactive |
| CC1(C)N=C(N)N=C(N)N1c1ccc(Cl)cc1 | inactive |
| CCNC(=O)c1noc(-c2cc(C(C)C)c(O)cc2O)c1-c1ccc(CN2CCOCC2)cc1 | inactive |
| COc1ccc(-c2nc(N3CCOCC3)c3sc(CN(C)c4ncc(C(=O)NO)cn4)cc3n2)cn1 | inactive |
| COc1cc2nc(N3CCCN(C)CC3)nc(NC3CCN(Cc4ccccc4)CC3)c2cc1OC | inactive |
| CC(C)C[C@@H]1NC(=O)[C@H](CCCN)NC(=O)[C@H](C(C)C)NC(=O)[C@@H]2CCCN2C(=O)[C@@H](Cc2ccccc2)NC(=O)[C@H](CC(C)C)NC(=O)[C@H](CCCN)NC(=O)[C@H](C(C)C)NC(=O)[C@@H]2CCCN2C(=O)[C@@H](Cc2ccccc2)NC1=O (cyclo(V[Orn]L[dF]PV[Orn]L[dF]P)) | inactive |
| C1CCC(C(CC2CCCCN2)C2CCCCC2)CC1 (stereo unspecified) | inactive |
| CC=C1C2C=C(C)CC1(N)c1ccc(=O)[nH]c1C2 (stereo unspecified) | inactive |
| COc1cc(NCc2ccc3nc(N)nc(N)c3c2C)cc(OC)c1OC | inactive |
| Cc1cn[nH]c1 | inactive |
| Cc1cn(-c2cc(NC(=O)c3ccc(C)c(Nc4nccc(-c5cccnc5)n4)c3)cc(C(F)(F)F)c2)cn1 | inactive |
| CC(C)[C@H](C(=O)Nc1ccc(C(=O)NO)cc1)c1ccccc1 | inactive |
| CC(C)Oc1cc(Nc2nc(N[C@@H](C)c3ccc(F)cn3)ncc2Cl)[nH]n1 | inactive |
| C[C@H](Cn1cnc2c(N)ncnc21)OCP(=O)(O)O | inactive |
| CN[C@@H](C)C(=O)N[C@H]1CCCC[C@H]2CC[C@@H](C(=O)N[C@@H](c3ccccc3)c3cn(CCCCc4ccc(CCCCn5cc([C@@H](NC(=O)[C@@H]6CC[C@@H]7CCCC[C@H](NC(=O)[C@H](C)NC)C(=O)N76)c6ccccc6)nn5)cc4)nn3)N2C1=O | inactive |
| CSc1cccc(Nc2ncc3cc(-c4c(Cl)cccc4Cl)c(=O)n(C)c3n2)c1 | inactive |
| CCOC(=O)[C@H](CCc1ccccc1)N[C@H]1CS[C@H](c2cccs2)CN(CC(=O)O)C1=O | inactive |
| CS(=O)(=O)CCNCc1ccc(-c2ccc3ncnc(Nc4ccc(OCc5cccc(F)c5)c(Cl)c4)c3c2)o1 | inactive |
| CC(C=CC(=O)NO)=C[C@@H](C)C(=O)c1ccc(N(C)C)cc1 | inactive |
